Out of some 16,000 compounds screened, about 5,100 (32%) were called active. Not shown: some 25% with an inconclusive outcome. The list shows a part of the results. Unmarked numbers belong to inactive results. Calls follow the shape of the dose curve; as a rule, active = well fitted curve in the direction sought with a large enough effect; inconclusive = small, poorly fitted or top-dose-only effect, or effect the other way; inactive = no such curve, though single readings can be large or run the other way.

Broadly, the AC50 is the concentration giving half of the maximal activity seen.
% is scaled to controls: 0 for no effect and ±100 for the full control effect.

Cytochrome P450 3A4 (Homo sapiens), sequence (P08684 whole entry, looked up): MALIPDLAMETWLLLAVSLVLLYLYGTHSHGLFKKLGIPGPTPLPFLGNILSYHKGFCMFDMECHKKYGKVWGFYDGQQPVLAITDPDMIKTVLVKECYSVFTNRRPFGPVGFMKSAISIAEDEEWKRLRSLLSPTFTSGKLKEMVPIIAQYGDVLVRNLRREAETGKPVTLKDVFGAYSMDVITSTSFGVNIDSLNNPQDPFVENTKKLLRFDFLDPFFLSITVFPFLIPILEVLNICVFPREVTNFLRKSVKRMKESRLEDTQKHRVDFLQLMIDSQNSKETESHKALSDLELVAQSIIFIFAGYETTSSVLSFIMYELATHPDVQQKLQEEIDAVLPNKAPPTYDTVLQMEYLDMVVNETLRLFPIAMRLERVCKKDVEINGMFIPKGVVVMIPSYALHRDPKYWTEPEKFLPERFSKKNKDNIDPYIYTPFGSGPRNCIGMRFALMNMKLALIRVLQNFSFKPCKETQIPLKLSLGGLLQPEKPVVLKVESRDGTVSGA

This experiment has as its target Cytochrome P450 3A4 (Homo sapiens) (UniProt P08684). Nature of the experiment: Cytochrome panel assay with activity outcomes. The settings on record: recombinant CYP, pro-luciferin dealkylation, luminescence, p450-cyp3a4; series mostly up to 57.1 µM; activity, negative = inhibition: at the top concentration.
On to `O=C(O)[C@@H]1[C@@H](C(=O)NCc2cccnc2)[C@@H]2C=C[C@@H]1O2`, for which the activity, negative = inhibition is -21.1% [at 11.4 µM].

In the case of `CCOC(=O)c1ccc(NC(=O)COc2ccccc2OC)cc1`, the concentration at half-maximal activity (AC50) was 31.6 µM (active).

With `CC(C)Cn1c(-c2ccc(Cl)cc2)cnc1SCC(=O)N1CCOCC1`, the activity, negative = inhibition is -5.92% [at 2.29 µM].

In the case of `CN=C(N)/N=C(\N)Nc1cc2ccccc2c2ccccc12`, the activity, negative = inhibition was -14.5% [at 11.4 µM].

On to `c1ccc(-c2csc3ncn4cnnc4c23)cc1`, for which the “activity, negative = inhibition” value was -24.1%.

Regarding `CCn1c(COc2ccc(C)cc2)nnc1SCc1ccc(C#N)cc1`, the AC50 is 2 µM (active).

Turning to `O=S(=O)(Nc1cccnc1Cl)c1ccc2c(c1)OCCO2`, the activity, negative = inhibition was 7.34% [at 2.29 µM].

On to `CCOC(=O)CCN1C(=O)[C@H]2[C@H]3[C@H](O)[C@H](O)C/C(=N/OC/C=C(\C)CCC=C(C)C)[C@H]3CC[C@@H]2C1=O`, for which the “activity, negative = inhibition” value was -16.7% [at 11.4 µM].

On to `CC(C)CCN1C(=O)c2ccc(-c3nc4ccccc4c(=O)o3)cc2C1=O`, for which the activity, negative = inhibition was -5.78% [at 11.4 µM].

`Clc1ccccc1-c1nc(NCCN2CCOCC2)c2ccccc2n1`: the AC50 is 15.8 µM (active).

Take `COc1cc(OC)cc(C(=O)NC(=S)Nc2ccc(Cl)c(C(=O)O)c2)c1`: the “activity, negative = inhibition” value was -26.3%.

For `N#CCCn1c(=O)cnc2cnc(OCc3ccccc3)nc21`, the “activity, negative = inhibition” value is -26.2%.

For `Cc1cccc2sc(NC(=O)C3c4ccccc4Oc4ccccc43)nc12`, the AC50 is 12.6 µM (active).

Take `COc1cc(OC)nc(NC(C)=O)n1`: the “activity, negative = inhibition” value was 28.1%.

On to `Cc1ccc(NC(=O)c2ccccc2C(=O)O)cc1C`, for which the activity, negative = inhibition was -9.2% [at 11.4 µM].

As to `COCCn1c(=O)c(-c2ccc(OC)cc2)nc2cnc(OC)nc21`, the AC50 was 15.8 µM (active).

With `CCOc1ccc(Cc2nc(C)c(CC(=O)N3CCOCC3)c(=O)[nH]2)cc1`, the activity, negative = inhibition was 1.75% [at 11.4 µM].

For `CO[C@@H]1COC(=O)[C@H](C)NC(=O)[C@@H](C)COC(=O)CCC[C@H]1C`, the activity, negative = inhibition was -21.6% [at 11.4 µM].

Turning to `Clc1ccc(N2CCCCCC2)nn1`, the “activity, negative = inhibition” value is -15.4%.

Consider `N#Cc1cccc(-c2cncnc2NCc2cccs2)c1`, for which the AC50 was 1.26 µM (active).

With `COc1ccc(N2C(=O)CCC(C(=O)O)C2c2ccc(F)cc2)cc1` (stereo not drawn), the “activity, negative = inhibition” value is 3.77%.

Take `Cc1cccc(C(CC(=O)N2CCCC2)c2ccccc2)c1O` (stereo not drawn): the AC50 is 2.51 µM (active).

Take `C=CCSc1nc2ccccc2c(=O)n1Cc1ccco1`: the activity, negative = inhibition was -25.8% [at 11.4 µM].

`CCOC(=O)C(C)CC(C)C(=O)N1CCOCCN(C(=O)C(C)CC(C)C(=O)OCC)CCOCC1` (stereo not drawn): the AC50 was 11.2 µM (active).

`COc1ccc(NC(=O)CSC2=NC(=O)CC(C)=N2)cc1`: the “activity, negative = inhibition” value was -14.6%.

For the compound `CS(=O)(=O)N1CCC2(CC1)CN(c1cccc(-c3ccccc3)c1)C2`, the “activity, negative = inhibition” value is -29.8%.

For `O=C(Nc1ccc2ccccc2c1)[C@@H]1C[C@H]1[C@@H](NP(=O)(c1ccccc1)c1ccccc1)c1ccccc1`, the “activity, negative = inhibition” value was -44.6%.

As to `NS(=O)(=O)c1nc(S(=O)(=O)O)c2[nH]cnc2n1`, the activity, negative = inhibition was -3.98% [at 11.4 µM].

On to `CS(=O)(=O)N1CCC2(CC1)CN(c1ccc(-c3ccccc3)cc1)C2`, for which the “activity, negative = inhibition” value is -13.5%.

Regarding `CC1CCN(c2ccccc2NC(=S)NC(=O)c2cccs2)CC1`, the AC50 was 15.8 µM (active).

With `Cc1cc2nc(CCN(C(=S)NCC(C)C)C3CCCC3)[nH]c2cc1C`, the AC50 was 17.8 µM (active).

With `COc1ncc2nc(-c3cccs3)c(=O)n(C)c2n1`, the AC50 was 15.8 µM (active).

Take `CN1CCN(/C=N/C2=C(C#N)C(c3ccccc3)C3=C(CC(C)(C)CC3=O)O2)CC1` (stereo not drawn): the activity, negative = inhibition is 1.82% [at 2.29 µM].

Take `O=C(Cc1ccccc1)NC(NC(=S)Nc1cc(Cl)ccc1Cl)C(Cl)(Cl)Cl` (stereo not drawn): the AC50 was 4.47 µM (active).

For the compound `CC(=O)OC[C@@H]1O[C@H](C/C=N\OC[C@@H](O)[C@H]2O[C@H]3OC(C)(C)O[C@H]3[C@@H]2O)C=C[C@@H]1OC(C)=O`, the activity, negative = inhibition is -11.1% [at 11.4 µM].

As for `CC(C)(N=NC(C)(C)C1=NCCN1)C1=NCCN1`, the activity, negative = inhibition is -8.65% [at 11.4 µM].

Take `NC(=S)c1ccc[n+]([C@@H]2O[C@@H](COP(=O)([O-])OP(=O)(O)OC[C@@H]3O[C@@H](n4cnc5c(N)ncnc54)[C@@H](OP(=O)(O)O)[C@H]3O)[C@@H](O)[C@H]2O)c1`: the AC50 was 12.6 µM (active).

Regarding `O=c1cc(N2CCCCC2)c(-c2ccccc2)nn1Cc1ccccc1Cl`, the AC50 is 10 µM (active).

Consider `Cc1cc2[nH]c(=O)c3ccccc3n2n1`, for which the “activity, negative = inhibition” value is -11%.

Turning to `Clc1ccc2c(c1)N(CCCN1CCCC13CCCCC3)c1ccccc1S2`, the activity, negative = inhibition was -16.3% [at 11.4 µM].

For the compound `O=C(CCc1ccccc1)NNC(=O)C1CCCCC1`, the activity, negative = inhibition is -0.205% [at 2.29 µM].

For the compound `Clc1cccc(N/N=C/c2ccc(N3CCOCC3)cc2)c1`, the activity, negative = inhibition is -10.2% [at 2.29 µM].

For the compound `COC(=O)[C@H]1C[C@@H]1[C@H](NC(=O)c1cc(C)nn1C)c1ccccc1`, the AC50 is 6.31 µM (active).

The values are drawn from PubChem BioAssay AID1851 (National Center for Advancing Translational Sciences (NCATS), 2009).
